Source: PubChem BioAssay
Hits are enriched below; roughly 10% of the tested compounds scored in any of these assays.
CCT chaperon mod: High-Throughput Screening for Modulators of Cytosolic Chaperonin Activity. 360,000 compounds, 0.3% hits. purified chaperonin ATPase assay, HTRF ADP detection, 30 min. activity change, % (test concentration not listed), hits read low. AID 651819, 2012; in the data active = activity change below about -30%
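TRiC at 40 or 20 nM final (batch-dependent) in 30 mM Tris pH 7.4, 100 mM KCl, 5 mM MgCl2, 1 mM DTT, with compound at single 76 uM and 10 uM ATP, 30 min at 37 deg C. ADP detected by HTRF Transcreener, 665/615 ratio.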
VDR inh: Inhibitors of the vitamin D receptor (VDR): qHTS | VDR-SRC2-3 peptide fluorescence polarization, 2 h | 400,000 compounds, 0.93% hits | Vitamin D3 receptor (Homo sapiens), P11473 | Potency, µM, for inactives: max response, negative = inhibition, hits mostly inhibitors; also: potency is read from the fitted curve at half-maximal effect
Target sequence (P11473 whole entry, looked up): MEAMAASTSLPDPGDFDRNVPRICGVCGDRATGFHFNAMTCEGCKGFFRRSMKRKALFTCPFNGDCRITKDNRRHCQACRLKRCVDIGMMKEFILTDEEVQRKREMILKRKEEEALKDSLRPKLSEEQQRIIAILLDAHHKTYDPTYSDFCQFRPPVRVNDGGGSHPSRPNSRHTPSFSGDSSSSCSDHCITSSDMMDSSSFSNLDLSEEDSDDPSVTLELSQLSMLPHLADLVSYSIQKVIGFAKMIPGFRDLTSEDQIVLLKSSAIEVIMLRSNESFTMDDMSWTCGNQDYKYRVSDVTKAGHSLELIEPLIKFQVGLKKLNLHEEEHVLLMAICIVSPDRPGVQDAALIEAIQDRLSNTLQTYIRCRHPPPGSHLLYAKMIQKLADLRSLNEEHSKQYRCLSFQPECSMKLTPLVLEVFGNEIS
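Measured by FP: displacement of SRC2-3 coactivator peptide from VDR by library compounds, following a two-hour ambient incubation.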
MmCpn inh: Inhibitors of TCP-1 ring complex (TRiC) of Methanococcus maripaludis (MmCpn): qHTS; AID 504842, 2011; purified Mm-Cpn ATPase, ADP Transcreener TR-FRET; Potency, µM (top dose mostly 76.9 µM), for inactives: at the top dose activity, negative = inhibition, most hits filed as inhibitors; Chaperonin Mm-Cpn (Methanococcus maripaludis); 330,000 compounds, 0.031% hits; also: potency is read from the fitted curve at half-maximal effect; nearly all actives have a fitted effect of over 80% in size
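TR-FRET (320 nm excitation; 590 and 665 nm emission) reports ADP made from 10 uM ATP by 25 nM enzyme; compounds were preincubated 10 min, reaction run 30 min, both at 37°C.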
PLK1 PBD inh: qHTS for Inhibitors of PLK1-PDB (polo-like kinase 1 - polo-box domain): Primary Screen; Serine/threonine-protein kinase PLK1 (Homo sapiens), P53350; Plk1 PBD binding of FITC phosphopeptide, fluorescence polarization; Potency, µM, without a hit: max response, negative = inhibition, most hits filed as inhibitors; 360,000 compounds, 2.8% hits; also: potency is read from the fitted curve at half-maximal effect; series mostly up to about 57 µM; nearly all actives have a fitted effect of over 65% in size
Sfp PPTase inh: qHTS Assay for Inhibitors of Bacillus subtilis Sfp phosphopantetheinyl transferase (PPTase) | 310,000 compounds, 3.5% hits | AID 1490, 2009 | Biochemical Sfp PPTase activity, qHTS | 4'-phosphopantetheinyl transferase ffp (Bacillus subtilis), Q9F4F7 | Potency, µM, for inactives: largest response in the series, negative = inhibition, hits mostly inhibitors;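 also: the enzyme is Sfp with the accession as filed and its product quenches rhodamine fluorescence; potency is read from the fitted curve at half-maximal effect; 0% = enzyme reaction without inhibitor and -100% = no enzyme wells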
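Reaction rates are the 30-min fluorescence difference (ex 525, em 598 nm) in wells containing 15 nM Sfp, 5 uM rhodamine-CoA and 12.5 uM BHQ-2-YbbR at pH 7.6 with 10 mM MgCl2.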
G9a inh: qHTS Assay for Inhibitors of Histone Lysine Methyltransferase G9a; G9a H3K9 monomethylation, AlphaScreen, 2 h; Histone-lysine N-methyltransferase EHMT2 (Homo sapiens), Q96KQ7; 350,000 compounds, 8.8% hits; AID 504332, 2011; Potency, µM (titrated, usually from 102 µM), without a hit: at the highest dose activity, negative = inhibition, most hits filed as inhibitors; also: potency is read from the fitted curve at half-maximal effect; nearly all actives have a fitted effect of over 75% in size
Target sequence (Q96KQ7 913-1193 limits assumed): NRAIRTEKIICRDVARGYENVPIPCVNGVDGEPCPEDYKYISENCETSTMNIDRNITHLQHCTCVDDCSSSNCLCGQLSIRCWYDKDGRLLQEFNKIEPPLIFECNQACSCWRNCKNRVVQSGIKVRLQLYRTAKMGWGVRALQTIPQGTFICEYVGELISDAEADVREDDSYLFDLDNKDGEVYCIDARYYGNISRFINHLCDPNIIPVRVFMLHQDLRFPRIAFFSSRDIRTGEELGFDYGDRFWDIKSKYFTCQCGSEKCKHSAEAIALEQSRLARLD
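Methyltransferase reactions run at room temperature for 2 h (20 nM enzyme, 500 nM biotin-H3K9 peptide, 20 uM SAM) after a 15 min compound preincubation; product detected by AlphaScreen beads and anti-H3K9me1 antibody.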
Starred values were filed as active, the others as inactive; [ ] = remark or other dose. Unless noted, calls follow the shape of the dose curve; as a rule, active = well fitted curve in the direction sought with a large enough effect; inconclusive = small, poorly fitted or top-dose-only effect, or another doubt; inactive = no such curve, though single readings can be large; an effect the other way counts as inactive or inconclusive. Unless noted, % is scaled to controls: 0 for no effect and ±100 for the full control effect.

What do the screens show for `CSCCC(NC(=O)C1CCCC1)c1nnc2ccccn12` (stereo not given)?
CCT chaperon mod: -1; VDR inh: -16%; MmCpn inh: 1%; PLK1 PBD inh: 3%; Sfp PPTase inh: 18%; G9a inh: 2%

How did Cc1c(C(=O)NN2CCCCC2)nn(-c2ccc(Cl)cc2Cl)c1-c1ccc(Cl)cc1 do in these assays?
VDR inh: inconclusive; Sfp PPTase inh: -12%; G9a inh: inconclusive

What do the screens show for `Cc1c2cnn(-c3ccccc3)c(=O)c2c(C)n1CC(=O)N1CCN(c2ccc(F)cc2)CC1`?
VDR inh: -3%; G9a inh: inconclusive

Results for CCN1CCN(Cc2ccc(NC(=O)c3ccc(C)c(NC(=O)C(=O)c4c[nH]c5ccccc45)c3)cc2C(F)(F)F)CC1 ?
CCT chaperon mod: 1; VDR inh: 28%; MmCpn inh: 1%; PLK1 PBD inh: -9%; Sfp PPTase inh: 50µM*; G9a inh: 50µM*

How did O=C(COC(=O)Cc1ccc(Cl)cc1)NCc1ccc(Cl)cc1 do in these assays?
CCT chaperon mod: 0; PLK1 PBD inh: -2%

Results for CC(C)C1Oc2ccccc2N(CC(=O)N(Cc2ccccn2)CC2CCCO2)C1=O (stereo not given) ?
CCT chaperon mod: -2; VDR inh: 4%; MmCpn inh: -13%; PLK1 PBD inh: -6%; Sfp PPTase inh: 1%; G9a inh: 4%

How did COCCNc1ccc(-c2nc(-c3ccncc3)no2)cc1[N+](=O)[O-] do in these assays?
VDR inh: 19%; G9a inh: -28%[59 µM]

How did CS(=O)(=O)c1ccc(C(=O)Nc2cc(S(C)(=O)=O)ccc2Cl)cc1 do in these assays?
CCT chaperon mod: -1; VDR inh: -2%; MmCpn inh: -4%; PLK1 PBD inh: -3%; Sfp PPTase inh: 0%; G9a inh: 45µM*

Results for CCOC(=O)c1nnc(-c2ccc(C)cc2)nc1Sc1ccc(Cl)cc1 ?
CCT chaperon mod: 1; VDR inh: inconclusive; MmCpn inh: 3%; PLK1 PBD inh: -10%; Sfp PPTase inh: -4%; G9a inh: -2%[12.7 µM]

Results for COc1ccc(-n2c(CCC(=O)O)ccc2-c2ccc(F)cc2)c(OC)c1 ?
CCT chaperon mod: 0; VDR inh: 4%; MmCpn inh: 1%; PLK1 PBD inh: -2%; Sfp PPTase inh: -4%; G9a inh: 40µM*

What do the screens show for `CC(C)Oc1ccccc1/C=N/Nc1ccccc1[N+](=O)[O-]`?
CCT chaperon mod: -2; VDR inh: 5%; MmCpn inh: 2%; PLK1 PBD inh: 1%; Sfp PPTase inh: -5%; G9a inh: 3.5µM*

How did O=C(CCn1cnc(-c2ccccc2)c1-c1ccccc1)N/N=C/c1ccccc1O do in these assays?
CCT chaperon mod: 0; VDR inh: 6%; MmCpn inh: -1%; PLK1 PBD inh: inconclusive; Sfp PPTase inh: 6%; G9a inh: 45µM*

Results for Cc1cccc(OCC(O)CN2CC3(C)CC2CC(C)(C)C3)c1 (stereo not given) ?
CCT chaperon mod: -1; VDR inh: 16%; MmCpn inh: -3%; PLK1 PBD inh: -8%; Sfp PPTase inh: -9%; G9a inh: 28µM*

How did CCOc1ccccc1CNC(=O)c1c(C)oc2ncnc(N3CCOCC3)c12 do in these assays?
VDR inh: -1%; G9a inh: 4%[59 µM]

Results for Cc1[nH]c(C)c(S(=O)(=O)NCCc2ccc(S(N)(=O)=O)cc2)c1C(=O)N1CCCC1 ?
CCT chaperon mod: -2; VDR inh: -21%; MmCpn inh: 0%; PLK1 PBD inh: 27µM*; Sfp PPTase inh: 11%; G9a inh: inconclusive

Results for CCOC(=O)OCC1OC(C#Cc2ccc(C(C)(C)C)cc2)C=CC1OC(=O)OCC (stereo not given) ?
Sfp PPTase inh: 10%

How did CC(C)c1ccc(NC(=O)C2C3C=CC4(CN(Cc5cccnc5)C(=O)C24)O3)cc1 (stereo not given) do in these assays?
CCT chaperon mod: -4; VDR inh: -12%; MmCpn inh: 1%; PLK1 PBD inh: -12%; Sfp PPTase inh: 9%; G9a inh: 3%

How did CCc1nn(C(CC)C(=O)NCc2ccc(OC)c(OC)c2)c(=O)c2cc3oc(C)cc3n12 (stereo not given) do in these assays?
VDR inh: 9%; G9a inh: 3%[59 µM]

What do the screens show for `CCCOC(=O)c1ccccc1O`?
VDR inh: 8%; Sfp PPTase inh: 12%; G9a inh: 3%[12.7 µM]

Results for Cc1ccc(S(=O)(=O)c2ccc(Cl)cc2)cc1S(N)(=O)=O ?
CCT chaperon mod: -71*; VDR inh: 11%; MmCpn inh: 1%; PLK1 PBD inh: -10%; Sfp PPTase inh: 24%; G9a inh: 18%

What do the screens show for `COc1ccc(CCN2CN(S(=O)(=O)c3ccc(C)cc3)c3nc4ccccc4nc32)cc1OC`?
CCT chaperon mod: -1; VDR inh: -16%; MmCpn inh: 0%; PLK1 PBD inh: 0%; Sfp PPTase inh: 14%; G9a inh: -21%[59 µM]

How did Cn1c(=O)[nH]c(=O)c2c1nc(CN1CCN(c3ccccc3F)CC1)n2Cc1ccc(F)cc1 do in these assays?
VDR inh: -6%; G9a inh: 2%[59 µM]

What do the screens show for `CCOc1cc(C(c2c(O)nc(SC)[nH]c2=O)c2c(O)nc(SC)[nH]c2=O)ccc1O`?
CCT chaperon mod: 0; VDR inh: inconclusive; PLK1 PBD inh: 12µM*

Results for CC(=O)N1CCN(c2cc3c(cc2F)c(=O)c(C(=O)O)cn3C2CC2)CC1 ?
CCT chaperon mod: -4; VDR inh: 11%; MmCpn inh: 0%; PLK1 PBD inh: -1%; Sfp PPTase inh: 14%; G9a inh: 50µM*

How did COc1cc2cc3c(N)c(C(=O)NCc4ccco4)sc3nc2cc1OC do in these assays?
CCT chaperon mod: 2; VDR inh: -1%; MmCpn inh: inconclusive; PLK1 PBD inh: -3%; Sfp PPTase inh: -15%; G9a inh: 28µM*

How did COC(=O)c1sccc1NC(=S)Nc1cc(C)ccc1OC do in these assays?
CCT chaperon mod: 1; VDR inh: -3%; MmCpn inh: 0%; PLK1 PBD inh: -11%; Sfp PPTase inh: -11%; G9a inh: 50µM*

What do the screens show for `Cc1ccn2cc(-c3cnoc3C)nc2c1`?
CCT chaperon mod: -4; VDR inh: -13%; MmCpn inh: -1%; PLK1 PBD inh: 27µM*; Sfp PPTase inh: 4%; G9a inh: -24%

What do the screens show for `COc1ccc(C(=O)N2CCCC(CCC(=O)NCc3ccc(F)c(F)c3)C2)cc1F` (stereo not given)?
CCT chaperon mod: 0; VDR inh: 16%; MmCpn inh: -5%; PLK1 PBD inh: -8%; Sfp PPTase inh: 13%

What do the screens show for `COCCNC(=O)C1=C(N)C(C(=O)Nc2ccc(C)c(S(=O)(=O)N3CCCCC3)c2)SC1=Nc1ccc(C)cc1C` (stereo not given)?
CCT chaperon mod: -1; VDR inh: 12%; MmCpn inh: -4%; PLK1 PBD inh: -9%; Sfp PPTase inh: -2%; G9a inh: 50µM*
